# Results as given in the antibiotic and cytotoxicity screens of Wong et al. (2023).
# Screen size: about 39,000 compounds; about 500 (1.3%) were called active. The list comes from a sample in which actives are over-represented; it also holds similar structures and randomly drawn compounds.
# Tested on: S. aureus RN4220
# Assay: growth inhibition call (relative growth <= 0.2)
# Details: 50 µM
row,Compound,growth inhibition call
1,O=C(C[C@H]1CC[C@H]2[C@@H](COC[C@@H](O)CN2C(=O)Nc2cccc(Cl)c2)O1)NCCCN1CCOCC1,inactive
2,O=C(C[C@H]1CC[C@H]2[C@@H](COC[C@H](O)CN2S(=O)(=O)c2ccccc2)O1)N1CCOCC1,inactive
3,CC(C)=CCc1c2c(c3occ(-c4ccc(O)cc4)c(=O)c3c1O)C=CC(C)(C)O2,inactive
4,C[C@@H]1CN([C@H](C)CO)C(=O)c2cccc(NS(C)(=O)=O)c2O[C@@H]1CN(C)S(=O)(=O)c1ccc(F)cc1,inactive
5,O=C(O)c1cn(C2CC2)c2cc(N3CCNCC3)c(F)cc2c1=O,inactive
6,O=C(N[C@H]1CC[C@@H](CC(=O)N2CCOCC2)O[C@H]1CO)c1ccc2c(c1)OCO2,inactive
7,CN(C)CC(=O)N[C@H]1CC[C@H](CCNC(=O)C2CCC2)O[C@@H]1CO,inactive
8,COc1ccccc1CNC(=O)C[C@H]1CC[C@H]2[C@@H](COC[C@@H](O)CN2C(=O)Nc2ccc(Cl)cc2)O1,inactive
9,COC1(NC(=O)CSCC#N)C(=O)N2C(C(=O)[O-])=C(CSc3nnnn3C)CSC21.[Na+] (centres undefined),active
10,C[C@@H]1CN([C@@H](C)CO)C(=O)Cc2cc(NS(=O)(=O)c3cccs3)ccc2O[C@H]1CN(C)S(C)(=O)=O,inactive
11,O=C(C[C@H]1CC[C@H]2[C@@H](COC[C@@H](O)CN2C(=O)Nc2ccc(Cl)cc2)O1)NCCc1ccncc1,inactive
12,COC(=O)c1ccc2c(c1)no[n+]2[O-],inactive
13,C[C@H](CO)N1C[C@H](C)[C@@H](CN(C)C(=O)CN(C)C)Oc2cc(C#Cc3ccccc3)ccc2S1(=O)=O,inactive
14,C[C@@H]1CCCCO[C@H](CN(C)S(=O)(=O)c2ccccc2)[C@@H](C)CN([C@H](C)CO)C(=O)c2cc(NC(=O)Nc3ccc(F)cc3)ccc2O1,inactive
15,O=C(N[C@@H](c1ccc2c(c1)OCO2)c1ccccn1)C1CCN(CCOc2ccc(Cl)cc2Cl)CC1,inactive
16,Cc1ccc(OC(=O)N(C)C[C@H]2OCc3ccccc3-c3ccccc3C(=O)N([C@@H](C)CO)C[C@@H]2C)cc1,inactive
17,O=C(C[C@@H]1CC[C@H]2[C@@H](COC[C@H](O)CN2C(=O)Nc2ccc(Cl)c(Cl)c2)O1)NCc1ccc(Cl)c(Cl)c1,active
18,COc1ccc(S(=O)(=O)N(C)C[C@@H]2Oc3ccc(NC(=O)c4ccncc4)cc3C(=O)N([C@H](C)CO)C[C@@H]2C)cc1,inactive
19,CCCN(C)C[C@@H]1OCCCC[C@@H](C)Oc2ccc(NS(=O)(=O)c3cn(C)cn3)cc2C(=O)N([C@@H](C)CO)C[C@@H]1C,inactive
20,COc1c(C)cc(-c2cc3c(c(CCc4ccccc4)n2)[Si](C(C)C)(C(C)C)O[C@H]3c2ccccc2)cc1C,active
21,COc1ccc([C@@H](NC(=O)C2CCN(Cc3ccc(Oc4ccccc4)cc3)CC2)c2ccccn2)cc1,inactive
22,O=c1cc(-c2ccccc2)oc2cc(O)ccc12,inactive
23,Cc1noc(C)c1S(=O)(=O)Nc1ccc2c(c1)C(=O)N([C@H](C)CO)C[C@H](C)[C@H](CN(C)S(=O)(=O)c1c(C)noc1C)O2,inactive

row,Compound,growth inhibition call
1,C[C@H](CO)N1C[C@H](C)[C@H](CN(C)C(=O)Nc2cccc(C(F)(F)F)c2)OCc2cnnn2CCCC1=O,active
2,C[C@@H]1CN([C@@H](C)CO)C(=O)c2c(c3ccccc3n2C)-c2ccccc2CO[C@H]1CN(C)Cc1ccc(C(=O)O)cc1,inactive
3,C[C@H](CO)N1C[C@H](C)[C@@H](CN(C)C(=O)Nc2ccc(C(F)(F)F)cc2)Oc2c(NC(=O)C3CCCCC3)cccc2C1=O,inactive
4,COc1cccc(S(=O)(=O)N[C@@H]2CC[C@H](CC(=O)NC3CCC3)O[C@@H]2CO)c1,inactive
5,C[C@H]1CNC(=CC(=O)c2ccccc2)C(=O)N1,inactive
6,C[C@H](CO)N1C[C@H](C)[C@H](CN(C)Cc2ccc(-c3ccccc3)cc2)Oc2c(NC(=O)C3CC3)cccc2C1=O,inactive
7,C[C@@H]1CN([C@H](C)CO)C(=O)c2cccc(NC(=O)C3CCCCC3)c2O[C@@H]1CN(C)C(=O)Nc1ccc(C(F)(F)F)cc1,active
8,CC[C@H]1OC(=O)[C@H](C)[C@@H](O[C@H]2C[C@@](C)(OC)[C@@H](O)[C@H](C)O2)[C@H](C)[C@@H](O[C@@H]2O[C@H](C)C[C@H](N(C)C)[C@H]2O)[C@](C)(O)C[C@@H](C)CN(C)[C@H](C)[C@@H](O)[C@]1(C)O,inactive
9,COc1ccc(C#Cc2ccc3c(c2)[C@@]2(C(=O)N3C(=O)N[C@@H](C)c3ccccc3)[C@H](c3ccc(OCCO)cc3)N3[C@H](c4ccccc4)[C@H](c4ccccc4)OC(=O)[C@H]3[C@@H]2C(=O)O)cc1,inactive
10,COc1ccc(CN(C)C[C@H]2OCCCC[C@@H](C)Oc3ccc(NC(=O)Nc4ccccc4)cc3C(=O)N([C@@H](C)CO)C[C@@H]2C)cc1,inactive
11,Cn1cnc(CCNC(=O)C[C@@H]2CC[C@@H]3[C@H](COC[C@H](O)CN3C(=O)Nc3ccc(C(F)(F)F)cc3)O2)c1,active
12,C[C@@H]1CN([C@H](C)CO)C(=O)c2cccc(NC(=O)c3cnccn3)c2O[C@H]1CN(C)S(=O)(=O)c1ccccc1,inactive
13,Cc1ccc(S(=O)(=O)N(C)C[C@H]2Oc3ccc(NS(=O)(=O)c4ccccc4)cc3C(=O)N([C@@H](C)CO)C[C@@H]2C)cc1,inactive
14,CC(C)[C@@H](N)c1nc2c([nH]1)CCCC2,inactive
15,CO[C@@H]1CN(C)C(=O)c2ccc(NC(=O)CN(C)C)cc2OC[C@@H](C)N(C(=O)C2CCOCC2)C[C@H]1C,inactive
16,C=C(NC(=O)C(=C)NC(=O)c1csc(C2=N[C@H]3c4csc(n4)[C@H]4NC(=O)c5csc(n5)[C@H](C(C)(O)[C@@H](C)O)NC(=O)[C@H]5CSC(=N5)C(=CC)NC(=O)[C@H]([C@@H](C)O)NC(=O)c5csc(n5)[C@]3(CC2)NC(=O)[C@H](C)NC(=O)C(=C)NC(=O)[C@H](C)NC(=O)[C@H]([C@H](C)CC)N[C@@H]2C=Cc3c([C@H](C)O)cc(nc3[C@H]2O)C(=O)O[C@@H]4C)n1)C(N)=O (some centres undefined),inactive
17,CCOC(=O)c1c(C)cc(O)c(C=O)c1O,active
18,FC(F)(F)c1cc(NC(=S)Nc2ccc(Br)cc2-c2nn[nH]n2)cc(C(F)(F)F)c1,active
19,COc1ccc(CNC(=O)C[C@H]2CC[C@@H]3[C@@H](COc4ccc(NC(=O)C(C)C)cc4C(=O)N3C)O2)cc1,inactive
20,C[C@@H]1CCCCO[C@H](CN(C)S(=O)(=O)c2ccccc2)[C@@H](C)CN([C@@H](C)CO)C(=O)c2cc(NC(=O)Nc3ccccc3)ccc2O1,inactive
21,[N-]=[N+]=N[C@]1(CO)O[C@@H](n2ccc(N)nc2=O)[C@@H](O)[C@@H]1O,inactive
22,COc1ccc(S(=O)(=O)N2C[C@@H](O)COC[C@H]3O[C@@H](CC(=O)N[C@H]4CCN(Cc5ccccc5)C4)CC[C@@H]32)cc1,inactive
23,COc1ccc2c3c([nH]c2c1)[C@@H](CO)N(Cc1ccc(cc1)Cl)C[C@]13CCN(CC1)Cc1ccccc1,inactive

row,Compound,growth inhibition call
1,C[C@@H]1CCCCO[C@@H](CN(C)C(=O)C2CCCCC2)[C@H](C)CN([C@@H](C)CO)C(=O)c2cc(NC(=O)Nc3cccc4ccccc34)ccc2O1,inactive
2,C[C@@H]1CN([C@H](C)CO)C(=O)CCCn2cc(nn2)CO[C@H]1CN(C)S(C)(=O)=O,inactive
3,OCCC[C@@H](O)c1ccc(OCCO)cc1,inactive
4,C[C@H]1CN([C@@H](C)CO)C(=O)CCCn2nncc2CO[C@@H]1CN(C)C(=O)Nc1ccc(C(F)(F)F)cc1,active
5,Cc1cccc2c1OCC[C@@H](N)C2=O,inactive
6,O=C(N[C@H](c1ccc(Cl)cc1)c1ccsc1)C1CCN(Cc2ccc(Oc3ccccc3)cc2)CC1,inactive
7,Nc1nnnn1-c1ccccc1,active
8,CCCN(C)C[C@H]1OCCCC[C@@H](C)Oc2ccc(NC(=O)Nc3ccc(C(F)(F)F)cc3)cc2C(=O)N([C@@H](C)CO)C[C@H]1C,inactive
9,Cc1scc2c1N(C(=O)CN1CCN(C)CC1)c1ccccc1NC2=O.Cl,active
10,COc1ccc(CC(N)C(=O)NC2C(CO)OC(n3cnc4c(N(C)C)ncnc43)C2O)cc1.Cl.Cl (centres undefined),inactive
11,C[C@@H]1CN([C@H](C)CO)C(=O)c2cccc(NS(C)(=O)=O)c2O[C@H]1CN(C)C(=O)Nc1ccccc1,inactive
12,C[C@H]1CCCCO[C@@H](CN(C)C(=O)Nc2ccccc2)[C@@H](C)CN([C@@H](C)CO)C(=O)c2cc(NC(=O)c3ccccc3)ccc2O1,inactive
13,C[C@@H]1CN([C@@H](C)CO)C(=O)c2cc(NS(=O)(=O)c3ccccc3)ccc2O[C@H]1CN(C)S(=O)(=O)c1cccs1,inactive
14,CO[C@@H]1CN(C)C(=O)c2cc(NC(=O)C3CCCC3)ccc2OC[C@@H](C)N(C(=O)Nc2ccc(C(F)(F)F)cc2)C[C@H]1C,inactive
15,CN(C)c1cc(CN)ccn1,inactive
16,CCCNC(=O)C[C@H]1CC[C@H]2[C@@H](COc3ccc(NC(=O)c4ccc5c(c4)OCO5)cc3C(=O)N2C)O1,inactive
17,COc1ccc(NC(=O)N(C)C[C@H]2OCCCC[C@@H](C)Oc3ccc(NC(=O)Nc4ccccc4)cc3C(=O)N([C@H](C)CO)C[C@H]2C)cc1,inactive
18,C[C@@H]1CN([C@@H](C)CO)C(=O)c2cc(NS(=O)(=O)c3ccc(Cl)cc3)ccc2O[C@@H]1CN(C)Cc1ccc(C(=O)Nc2ccccc2N)cc1,inactive
19,CO[C@H]1CN(C)C(=O)c2ccc(NS(C)(=O)=O)cc2OC[C@H](C)N(C(=O)C2CCOCC2)C[C@H]1C,inactive
20,COc1cccc(OC)c1C(=O)NCCCO,inactive
21,Cc1cc(-c2nnc(N)o2)nn1C,inactive
22,C[C@H](O)C#Cc1cnc2c(c1)C(=O)N([C@@H](C)CO)C[C@H](C)[C@@H](CN(C)Cc1cncnc1)O2,inactive
23,COc1cccc2c1C(=O)c1c(O)c3c(c(O)c1C2=O)C[C@@](O)(C(=O)CO)C[C@@H]3O[C@H]1C[C@H](N)[C@H](O)[C@H](C)O1,active
